This is an account of results in PubChem BioAssay.

The source made the active and inactive calls.

Assay [1] has as its system PRMT1 (protein arginine N-methyltransferase 1). Description: PRMT1 binders on small-molecule microarrays, primary screen, biochemical, small-molecule microarray, 635 nm fluorescence (AID 1088).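 Further: binding of Prmt1 protein to compounds spotted on small-molecule microarray slides.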 Particulars: small-molecule microarray binding, higher = more signal.
Assay [2] in a line: yeast growth modulation, basal conditions, primary screen, YJM789 clinical isolate, OD600, 24 h (AID 1089).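 Further: growth of clinical yeast isolate S. cerevisiae YJM 789 seeded 1000 cells per well; test concentration not given here.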 Particulars: S. cerevisiae YJM789 growth, higher = more signal, called active from +8 up or from −8 down.
The nature of assay [3]: fission yeast growth modulation, primary screen, strain 972, OD600, 24 h, no modulator (AID 1090).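 Further: basal condition with compound alone and no growth modifier present; test concentration not given here.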 Conditions: S. pombe 972 growth, higher = more signal, called active from +8 up or from −8 down.
A short description of assay [4]: S. cerevisiae growth modulation with rapamycin, primary screen, strain BY4716, OD600, 96 h (AID 1091). Further: test concentration not given here. Conditions: higher = more signal, called active from +8 up or from −8 down.
Assay [5] deals with Torsin-1A-interacting protein 2 (Homo sapiens) (UniProt Q8NFQ8). Description: LULL1 binders on small-molecule microarray, primary screen, cell lysate, human LULL1 lysate, 635/667 nm fluorescence (AID 1092).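 Further: probe is lysate of COS7 cells overexpressing human LULL1; score merges per-feature 667 nm fluorescence with signal-to-noise.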 Particulars: hLULL1 lysate binding, 635 nm fluorescence, higher = more signal.
Assay [6] is described as follows: E. coli growth modulation, two-sided OD650, primary screen, E. coli filamentation project, strain DRC41, 24 h (AID 1093).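 Further: MC1000 strain lacking acrAB efflux and sulA so SOS filamentation is blocked; test concentration not given here.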 Particulars: OD650, 24 h, higher = more signal, called active from +8 up or from −8 down.
The nature of assay [7]: small-molecule microarray binders of probe aLefty2, primary screen, biochemical, biotinylated probe, 635/667 nm fluorescence (AID 1094).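 Further: score merges spot fluorescence near 667 nm with spot signal-to-noise ratio.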 Particulars: higher = more signal.
Assay [8] has as its system Noggin (protein binding on small-molecule microarray). Nature of the assay: Noggin binders on small-molecule microarray, primary screen, biochemical, 635/667 nm fluorescence (AID 1095).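 Further: score merges 667 nm feature fluorescence with signal to noise over triplicate slides.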 Particulars: 635 nm fluorescence, higher = more signal.
Assay [9] deals with Neurogenic locus notch homolog protein 3 (Homo sapiens) (UniProt Q9UM47). Description: NOTCH3 binders on small-molecule microarray, primary screen, biochemical, 635/667 nm fluorescence (AID 1096). Conditions: NOTCH3 binding, 635 nm fluorescence, higher = more signal.
Assay [10] is described as follows: small-molecule microarray binders of probe aEGFR, primary screen, biochemical, biotinylated probe, 635/667 nm fluorescence (AID 1097).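 Further: probe is a biotinylated anti-EGFR antibody binding compounds printed on slides; score combines fluorescence near 667 nm and signal to noise of each spot.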 Particulars: higher = more signal.
For assay [11], the system named is Plasmodium falciparum Sir2 (PF13_0152, Sir2A). Nature of the assay: pfSir2 binders on small-molecule microarrays, primary screen, biochemical, small-molecule microarray, 635 nm fluorescence (AID 1098).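 Further: score merges spot fluorescence intensity with its signal-to-noise ratio.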 Particulars: small-molecule microarray binding, fluorescence 635 nm; higher = more signal.
Assay [12] can be described thus: small-molecule microarray binders of probe aDKK1, primary screen, biochemical, biotinylated probe, 635/667 nm fluorescence (AID 1099).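 Further: score merges 667nm spot fluorescence with signal to noise across triplicate slides; reference of the scale not given here.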 Conditions: higher = more signal.
A short description of assay [13]: small-molecule microarray binders of probe aCHRDL2, primary screen, biochemical, biotinylated probe, 635/667 nm fluorescence (AID 1100). Particulars: higher = more signal.
Assay [14] can be described thus: splicing luciferase reporter signal modulators, primary screen, spliceosome inhibition project, cell-based, HEK293, splice +/- reporter (AID 1101).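 Further: HEK293 cells carrying a splicing-competent luciferase reporter gene; test concentration not given here.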 Particulars: luminescence, 24 h, higher = more signal, called active from +8 up or from −8 down. In general terms: Reporter assays use an easily measured gene product as a stand-in for the process of interest.
In assay [15] the target is Fibroblast growth factor 10 (Homo sapiens) (UniProt O15520). Nature of the assay: FGF10 binders on small-molecule microarrays, primary screen, biochemical, small-molecule microarray, 635 nm fluorescence (AID 1102). Particulars: FGF10 binding, fluorescence 635 nm, higher = more signal.
Assay [16] relates to glycogen synthase kinase-3 (GSK3A per assay name; protocol says GSK3B). Description: GSK3 binders on small-molecule microarrays, primary screen, biochemical, small-molecule microarray, 635 nm fluorescence, GSK3A (AID 1103). Further: the record names both GSK3A and GSK3B. Conditions: small-molecule microarray binding, fluorescence 635 nm; higher = more signal.
Assay [17] concerns the target Epidermal growth factor receptor (Homo sapiens) (UniProt P00533). Description: EGFR binders on small-molecule microarrays, primary screen, biochemical, small-molecule microarray, 635 nm fluorescence (AID 1104).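 Further: score merges 667 nm emission intensity with spot signal to noise over triplicate slides.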 Particulars: EGFR binding, higher = more signal.
Assay [18] deals with Follistatin-related protein 3 (Homo sapiens) (UniProt O95633). Nature of the assay: FSTL3 binders on small-molecule microarrays, primary screen, biochemical, small-molecule microarray, 635 nm fluorescence (AID 1105).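 Further: score merges emission near 667 nm and signal to noise per printed spot across three slides.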 Particulars: FSTL3 binding, higher = more signal.
Assay [19] addresses Dickkopf-related protein 1 (Homo sapiens) (UniProt O94907). Nature of the assay: DKK1 binders on small-molecule microarrays, primary screen, biochemical, small-molecule microarray, 635 nm fluorescence scan (AID 1106).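 Further: score merges emission near 667 nm with signal to noise over three replicate slides.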 Conditions: DKK1 binding, higher = more signal.
Assay [20] deals with Inhibin beta A chain (activin A). Nature of the assay: INHBA (activin A) binders on microarrays, primary screen, biochemical, small-molecule microarray, 635 nm fluorescence scan (AID 1107).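 Further: mouse activin A protein probed at 4.33 µg/mL on printed slides; score merges bound-protein fluorescence near 667 nm with spot signal-to-noise.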 Conditions: small-molecule microarray binding, higher = more signal.

Chain of Dickkopf-related protein 1 (Homo sapiens) (O94907 whole entry, looked up): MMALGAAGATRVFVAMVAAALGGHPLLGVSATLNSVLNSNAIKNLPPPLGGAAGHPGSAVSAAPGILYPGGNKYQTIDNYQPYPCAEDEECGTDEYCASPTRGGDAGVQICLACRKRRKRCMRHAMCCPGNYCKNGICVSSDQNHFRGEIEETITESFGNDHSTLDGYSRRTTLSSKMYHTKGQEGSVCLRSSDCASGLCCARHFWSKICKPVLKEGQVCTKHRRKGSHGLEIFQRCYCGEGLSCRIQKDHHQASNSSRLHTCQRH
Chain of Fibroblast growth factor 10 (Homo sapiens) (O15520 whole entry, looked up): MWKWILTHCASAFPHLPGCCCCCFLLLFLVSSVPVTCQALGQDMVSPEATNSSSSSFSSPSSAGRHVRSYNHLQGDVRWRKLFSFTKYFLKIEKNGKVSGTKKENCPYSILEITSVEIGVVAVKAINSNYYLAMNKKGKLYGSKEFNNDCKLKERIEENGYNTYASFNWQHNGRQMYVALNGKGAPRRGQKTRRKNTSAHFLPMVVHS
Chain of Epidermal growth factor receptor (Homo sapiens) (P00533 whole entry, looked up): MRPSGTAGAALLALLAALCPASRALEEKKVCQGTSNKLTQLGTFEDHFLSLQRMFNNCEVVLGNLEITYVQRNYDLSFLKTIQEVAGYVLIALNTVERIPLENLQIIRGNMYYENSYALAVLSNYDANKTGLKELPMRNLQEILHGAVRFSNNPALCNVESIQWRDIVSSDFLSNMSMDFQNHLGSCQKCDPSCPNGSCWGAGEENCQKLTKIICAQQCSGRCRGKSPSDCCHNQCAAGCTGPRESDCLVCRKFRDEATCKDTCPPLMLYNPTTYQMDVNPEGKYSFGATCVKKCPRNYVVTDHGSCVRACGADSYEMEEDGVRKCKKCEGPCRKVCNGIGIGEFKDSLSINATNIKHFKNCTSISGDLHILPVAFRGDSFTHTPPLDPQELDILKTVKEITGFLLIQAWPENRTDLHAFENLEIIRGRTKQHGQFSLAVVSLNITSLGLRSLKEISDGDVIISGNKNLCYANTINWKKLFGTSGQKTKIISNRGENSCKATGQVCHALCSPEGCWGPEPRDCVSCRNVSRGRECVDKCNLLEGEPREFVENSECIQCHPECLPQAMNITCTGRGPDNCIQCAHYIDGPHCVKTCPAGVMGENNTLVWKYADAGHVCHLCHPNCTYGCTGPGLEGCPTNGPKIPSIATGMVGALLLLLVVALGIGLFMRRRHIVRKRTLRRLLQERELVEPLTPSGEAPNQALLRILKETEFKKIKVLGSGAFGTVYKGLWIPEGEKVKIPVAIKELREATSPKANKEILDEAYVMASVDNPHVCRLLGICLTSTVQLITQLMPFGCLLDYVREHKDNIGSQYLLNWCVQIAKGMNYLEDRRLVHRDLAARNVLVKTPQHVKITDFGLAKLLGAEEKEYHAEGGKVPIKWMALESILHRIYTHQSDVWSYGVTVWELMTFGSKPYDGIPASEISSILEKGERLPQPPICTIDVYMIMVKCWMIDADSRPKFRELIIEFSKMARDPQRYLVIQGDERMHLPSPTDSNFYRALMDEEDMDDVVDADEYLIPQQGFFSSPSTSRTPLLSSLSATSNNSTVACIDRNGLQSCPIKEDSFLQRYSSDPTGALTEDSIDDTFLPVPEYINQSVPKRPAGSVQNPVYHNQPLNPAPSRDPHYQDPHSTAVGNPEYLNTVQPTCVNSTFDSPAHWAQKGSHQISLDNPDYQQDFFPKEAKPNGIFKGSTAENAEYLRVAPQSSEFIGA
Chain of Neurogenic locus notch homolog protein 3 (Homo sapiens) (Q9UM47 whole entry, looked up): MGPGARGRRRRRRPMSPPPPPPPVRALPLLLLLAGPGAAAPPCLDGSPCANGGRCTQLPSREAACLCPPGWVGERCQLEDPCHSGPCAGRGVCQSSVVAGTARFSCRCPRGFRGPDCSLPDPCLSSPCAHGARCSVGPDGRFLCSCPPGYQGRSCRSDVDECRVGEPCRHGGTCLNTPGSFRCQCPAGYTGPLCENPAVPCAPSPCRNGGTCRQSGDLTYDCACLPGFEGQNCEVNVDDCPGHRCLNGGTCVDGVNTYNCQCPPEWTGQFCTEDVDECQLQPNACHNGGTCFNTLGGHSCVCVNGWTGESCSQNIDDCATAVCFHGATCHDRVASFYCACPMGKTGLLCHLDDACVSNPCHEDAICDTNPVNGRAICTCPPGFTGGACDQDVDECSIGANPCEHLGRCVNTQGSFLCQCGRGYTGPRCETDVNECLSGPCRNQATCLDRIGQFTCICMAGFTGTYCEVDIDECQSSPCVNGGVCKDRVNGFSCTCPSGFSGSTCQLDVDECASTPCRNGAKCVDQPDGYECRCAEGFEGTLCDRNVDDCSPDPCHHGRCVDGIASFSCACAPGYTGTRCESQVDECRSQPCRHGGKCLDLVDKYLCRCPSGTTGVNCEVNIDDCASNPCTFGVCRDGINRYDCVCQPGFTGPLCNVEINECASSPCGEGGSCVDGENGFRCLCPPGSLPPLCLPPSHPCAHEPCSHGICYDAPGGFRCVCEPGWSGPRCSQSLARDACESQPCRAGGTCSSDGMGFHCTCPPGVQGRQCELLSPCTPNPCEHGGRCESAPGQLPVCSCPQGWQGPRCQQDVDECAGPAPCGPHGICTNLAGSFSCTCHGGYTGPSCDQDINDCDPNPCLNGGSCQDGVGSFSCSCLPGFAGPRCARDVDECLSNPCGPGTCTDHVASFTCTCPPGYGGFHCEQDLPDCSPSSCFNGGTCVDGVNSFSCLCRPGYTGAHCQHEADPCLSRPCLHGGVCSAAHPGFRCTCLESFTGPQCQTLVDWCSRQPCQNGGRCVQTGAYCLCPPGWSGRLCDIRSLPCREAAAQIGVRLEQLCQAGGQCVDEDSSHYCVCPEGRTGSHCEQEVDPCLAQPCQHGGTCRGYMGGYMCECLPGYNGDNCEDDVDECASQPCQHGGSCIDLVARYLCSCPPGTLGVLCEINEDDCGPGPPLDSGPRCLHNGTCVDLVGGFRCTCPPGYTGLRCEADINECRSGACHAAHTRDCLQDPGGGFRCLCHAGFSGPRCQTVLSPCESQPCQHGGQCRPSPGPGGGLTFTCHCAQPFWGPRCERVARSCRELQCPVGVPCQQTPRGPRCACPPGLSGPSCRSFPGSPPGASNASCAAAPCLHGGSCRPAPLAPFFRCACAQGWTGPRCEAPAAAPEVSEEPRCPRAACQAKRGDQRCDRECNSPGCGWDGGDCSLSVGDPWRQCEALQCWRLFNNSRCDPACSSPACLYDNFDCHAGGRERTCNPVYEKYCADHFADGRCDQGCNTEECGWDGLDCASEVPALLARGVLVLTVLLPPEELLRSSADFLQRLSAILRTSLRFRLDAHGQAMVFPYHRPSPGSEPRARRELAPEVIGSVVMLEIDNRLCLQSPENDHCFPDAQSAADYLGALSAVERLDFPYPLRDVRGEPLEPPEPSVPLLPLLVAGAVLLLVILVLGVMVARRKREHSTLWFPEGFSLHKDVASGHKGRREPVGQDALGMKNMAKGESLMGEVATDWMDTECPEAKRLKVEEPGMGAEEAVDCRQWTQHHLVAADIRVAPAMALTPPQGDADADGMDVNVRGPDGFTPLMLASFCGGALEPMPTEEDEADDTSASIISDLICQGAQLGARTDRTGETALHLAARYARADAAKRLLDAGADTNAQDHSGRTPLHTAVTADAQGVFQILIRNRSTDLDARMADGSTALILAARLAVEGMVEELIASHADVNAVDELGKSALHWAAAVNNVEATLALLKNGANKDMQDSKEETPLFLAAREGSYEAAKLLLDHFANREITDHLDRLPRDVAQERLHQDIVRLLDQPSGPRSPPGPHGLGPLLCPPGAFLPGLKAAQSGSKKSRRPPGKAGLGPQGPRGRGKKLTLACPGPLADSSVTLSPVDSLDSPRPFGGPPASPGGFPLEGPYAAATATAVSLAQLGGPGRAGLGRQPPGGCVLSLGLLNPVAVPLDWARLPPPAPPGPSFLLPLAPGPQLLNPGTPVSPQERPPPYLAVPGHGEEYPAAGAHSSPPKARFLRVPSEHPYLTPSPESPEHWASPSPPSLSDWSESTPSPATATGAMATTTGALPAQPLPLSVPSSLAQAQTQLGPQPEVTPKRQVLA
Chain of Follistatin-related protein 3 (Homo sapiens) (O95633 whole entry, looked up): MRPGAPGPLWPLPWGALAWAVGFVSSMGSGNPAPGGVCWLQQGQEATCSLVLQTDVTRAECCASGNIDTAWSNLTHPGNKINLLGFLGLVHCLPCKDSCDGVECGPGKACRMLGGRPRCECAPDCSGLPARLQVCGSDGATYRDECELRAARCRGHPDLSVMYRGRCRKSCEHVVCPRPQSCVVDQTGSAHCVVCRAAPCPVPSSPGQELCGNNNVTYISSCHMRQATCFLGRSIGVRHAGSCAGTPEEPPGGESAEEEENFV
Chain of Torsin-1A-interacting protein 2 (Homo sapiens) (Q8NFQ8 whole entry, looked up): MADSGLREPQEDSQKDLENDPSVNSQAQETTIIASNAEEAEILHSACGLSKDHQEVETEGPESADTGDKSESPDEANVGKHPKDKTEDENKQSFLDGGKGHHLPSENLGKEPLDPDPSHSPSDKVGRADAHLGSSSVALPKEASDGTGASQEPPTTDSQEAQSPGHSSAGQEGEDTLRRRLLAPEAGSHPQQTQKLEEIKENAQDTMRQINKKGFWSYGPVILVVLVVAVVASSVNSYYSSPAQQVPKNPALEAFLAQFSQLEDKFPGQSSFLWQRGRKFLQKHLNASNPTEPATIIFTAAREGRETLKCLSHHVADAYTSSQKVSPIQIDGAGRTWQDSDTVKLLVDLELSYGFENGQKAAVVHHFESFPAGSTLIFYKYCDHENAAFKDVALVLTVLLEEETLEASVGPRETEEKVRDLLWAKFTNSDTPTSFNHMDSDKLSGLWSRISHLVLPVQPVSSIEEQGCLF

As to `CCOC(=O)[C@H](Cc1ccccc1)NC(=O)CCC1CC(OC(=O)NCc2ccc3c(c2)OCO3)CC2(CCCC(COC(=O)NCC3CCCCC3)O2)O1` (stereo not given in full), the composite z-score in assay [1] is 1.55; in assay [5], 2.62; in assay [7], -0.157; in [8], 0.742; in assay [9], 1.11; in assay [10], 0.0632. Also, the composite z-score in [11] is 0.599; in [12] it was -0.151; in [13] it was -0.5; in [15] it was 0.802; in [16], 1.27; in assay [17] it was 0.44. For the same compound, the composite z-score in [18] is 1.05; in [19], 0.655; in [20], -0.0031. Moreover, the z-score in [2] was -0.827 (inactive); in [3] it was 0.455 (inactive); in assay [4], -0.38 (inactive); in assay [6] it was -0.201 (inactive); in assay [14], -0.481 (inactive).

Turning to `[N-]=[N+]=NCc1ccccc1C[C@]1(C(=O)NCc2ccccc2)N=C(c2ccc(OCCCO)cc2)O[C@H]1c1ccccc1N=[N+]=[N-]`, the composite z-score in [1] came out at 1.26; in [5] it was 3.17; in [7], 0.284; in assay [8], 0.179; in assay [9], 0.755; in assay [10], 0.464. Further, the composite z-score in [11] was 1.3; in [12] it was 0.658; in assay [13], 1.09; in assay [15], 0.856; in [16], 1.12; in assay [17], -0.463. Besides, the composite z-score is 0.188 in assay [18], -0.678 in assay [19] and -0.222 in [20]. For the same compound, the z-score in assay [2] is 0.228 (inactive); in assay [3], 1 (inactive); in assay [4], 6.01 (inactive); in assay [6] it was 0.368 (inactive); in [14], 0.00592 (inactive).

As for `COC(=O)[C@@H]1N=C(c2ccc(OCCCO)cc2)O[C@@H]1c1ccccc1N=[N+]=[N-]`, the composite z-score is 1.5 in assay [1]; 3.01 in assay [5]; 0.19 in [7]; -0.179 in [8]; 0.487 in assay [9]; -0.027 in assay [10]. Also, the composite z-score was 1.47 in assay [11]; 1.14 in assay [12]; 1.37 in assay [13]; 0.046 in assay [15]; 0.981 in assay [16]; -0.356 in assay [17]. Also, the composite z-score in assay [18] was -0.0503; in assay [19] it was -0.68; in assay [20], 1.08. The z-score was -2.6 (inactive) in assay [2]; -7.5 (inactive) in [3]; -1.15 (inactive) in assay [4]; 1.2 (inactive) in [6]; -1.99 (inactive) in assay [14].

In the case of `CC(C)C[C@@H]1NC(=O)[C@H]2C[C@@H](C(=O)NCCCCCCN(C)C)[C@@H](c3cccc(OCCO)c3)N2C1=O`, the composite z-score in [1] came to 1.53; in [5] it was 2.12; in assay [7] it was 0.173; in [8], 1.19; in [9], 1.04; in assay [10], 0.0948. Also, the composite z-score in assay [11] was found to be 1.5; in assay [12] it was 0.346; in assay [13], 0.124; in assay [15] it was 1.01; in assay [16] it was 1.21; in [17], 0.317. Moreover, the composite z-score in [18] was 1.35; in [19] it was 1.74; in assay [20] it was 1.1. For the same compound, the z-score in assay [2] is -1.16 (inactive); in assay [3], 0.184 (inactive); in assay [4], -0.46 (inactive); in [6], -0.0145 (inactive); in assay [14], -0.152 (inactive).

As for `CC(CCN1CCc2nc(-c3ccccc3)c(-c3ccccc3)cc2C1)=NO[C@@H](C)c1cn([C@H](CO)Cc2ccccc2)nn1`, the composite z-score in [1] is 0.747; in assay [5], 0.272; in assay [7] it was -0.037; in assay [8] it was 0.549; in assay [9], -0.474; in [10], -0.0172. Further, the composite z-score is 0.0154 in assay [11]; -0.336 in assay [12]; 0.119 in assay [13]; -0.105 in [15]; -0.335 in assay [16]; 0.209 in assay [17]. For the same compound, the composite z-score in [18] amounted to 0.176; in [19] it was 0.175; in assay [20] it was 1.13. The z-score in assay [2] is -2.46 (inactive); in assay [3] it was -2.24 (inactive); in assay [4] it was -4.45 (inactive); in assay [6] it was -0.966 (inactive); in assay [14] it was -1.26 (inactive).
